The values below come from PubChem BioAssay (NCATS).

Inconclusive results are not listed. Active and inactive are the calls of the source. The call rests on the fitted dose curve; in most records, active means well fitted cell-killing curve with a large enough effect; inconclusive means small, poorly fitted or top-dose-only effect; inactive means flat fitted curve, though single readings scatter. Starred links: 1 amine or outer side, 2 acyl side, 3 side chain; linkers in the order of their positions; H or OH if unused. Positions of bridges follow the written chain, without caps; N, C: chain ends. Non-standard residues stand in square brackets, D forms with d. Residues, ends and D or L forms follow the SMILES beside them. Chains are numbered I, II in the order given. ξ: configuration not given here. *: point of attachment. Actinocin(9to1) = Cc1c2oc3c(C)ccc(C(=O)[*:1])c3nc-2c(C(=O)[*:2])c(N)c1=O; Octanoyl(6-Me) = CCC(C)CCCCC(=O)*; ξThr(3R) = C[C@@H](O)C(N)C(=O)O; NMeV = CN[CH](C(=O)O)C(C)C; dDab = NCC[C@@H](N)C(=O)O; Dab = NCC[C@H](N)C(=O)O; Sar = CNCC(=O)O
Potency means the concentration at half of the fitted maximal effect.

This assay in a line: qHTS of pediatric cancer cell lines to identify multiple opportunities for drug repurposing: Primary screen for RD cells (AID 1347104). Further: nearly all actives have a fitted effect of over 55% in size. The following applies: RD rhabdomyosarcoma viability, CellTiter-Glo luminescence, 48 h; series mostly up to 46 µM. An excerpt: Drug repurposing or repositioning has been offered as a strategy for drug development in oncology programs. This approach has special potential for childhood cancers and other rare or orphan diseases, where the expected return on new drug development has been a disincentive to pharmaceuticals. […] In this project we exploit the poly-pharmacology of drugs to discover new indications via phenotypic screening of a panel of 19 well-characterized cell lines derived from solid tumors seen in children and adolescents. The goal is to identify approved drugs with previously unrecognized anticancer properties that has the potential to reveal new mechanisms and biological processes involved in carcinogenesis or drug resistance. We employed a titration-based paradigm (quantitative high-throughput screening or qHTS), where all compounds were tested at multiple concentrations for their effect on cell viability. Concentration-response curves (CRCs) were derived directly from the primary screen, and both potency and efficacy values were used to identify compounds with robust bioactivity profiles. We screened the NIH Chemical Genomics Center (NCGC) Pharmaceutical Collection (NPC) and Mechanism Interrogation Plate (MIPE) small molecule collections of approved and investigational compounds against these cell lines; and measured metabolically active cells after 48 hours of compound treatment as a proxy for cell viability. […] Assay Submitter: Nathalia J. Martinez, National Center for Advancing Translational Sciences, National Institutes of Health, Rockville, MD, USA; email: natalia.martinez@nih.gov Shen, M et al. Quantitative high-throughput phenotypic screening of pediatric cancer cell lines identifies multiple opportunities for drug repurposing. Oncotarget 2017 Dec 19;9(4):4758-4772. PMID 29435139.
The cells were obtained from University of North Carolina (UNC), Pediatric Preclinical Testing Program (PPT), and Coriell Institute (CI). qHTS cell viability assay: Cells were assayed in growth media at a density of 500-1,000 cells/well. Five microliters of cells were dispensed into 1,536-well, white, solid-bottom, TC-treated plates (Greiner Bio One) using a multidrop dispenser and incubated at 37 degrees C, 5% CO2, under a humidified atmosphere for 5 hours. Twenty-three nanoliters of compounds and controls (neutral control DMSO or positive control bortezomib at final concentration of 2.3 µM) were subsequently transferred by Kalypsys pintool. For primary screens, the MIPE collection was tested at 11-point dilutions (final concentrations range from 0.78 nM to 46 µM) and the NPC collection at 8-point dilutions (final concentrations range from 0.59 nM to 46 µM). Compounds tested in follow-up screens were assayed at 11-point dilutions. Cells were incubated for 48 hours, followed by addition of 3 µL of CellTiter-Glo (Promega). After a 15 min incubation at room temperature, samples were analyzed for luminescence intensity using a ViewLux High-throughput CCD imager equipped with clear filters.
In general terms: In qHTS, concentration-response curves come from the screen itself.
For `CN(C)CC(=O)N1CCC(c2ccc(NC(=O)c3ncc(C#N)[nH]3)c(C3=CCCCC3)c2)CC1`, the Potency is 18.7 µM (active).

With `O=C(c1ccc(F)cc1)N1CCC[C@H](c2nc(-c3ccc(F)cc3)no2)C1`, the Potency result was “inactive”.

Turning to `Cc1c2oc3c(C)ccc(C(=O)NC4C(=O)NC(C(C)C)C(=O)N5CCCC5C(=O)N(C)CC(=O)N(C)C(C(C)C)C(=O)OC4C)c3nc-2c(C(=O)NC2C(=O)NC(C(C)C)C(=O)N3CCCC3C(=O)N(C)CC(=O)N(C)C(C(C)C)C(=O)OC2C)c(N)c1=O` (stereo not given) (I: TVP[Sar][NMeV] / II: TVP[Sar][NMeV]; ester I:1-I:C, II:1-II:C; linker I:N-II:N via Actinocin(9to1); configuration not given here), the Potency is 0.001 µM (active).

Turning to `O=C(NC1CC1)c1cccc(-c2ccc3c(NC(=O)C4CC4)n[nH]c3c2)c1`, the Potency is 0.935 µM (active).

Turning to `C[C@H](CCC(=O)O)[C@H]1CC[C@H]2[C@@H]3[C@H](O)C[C@@H]4C[C@H](O)CC[C@]4(C)[C@@H]3CC[C@]12C`, the Potency entry is “inactive”.

Regarding `C[C@H](NCc1ccc2c(c1)nc(NC(=O)c1ccc(-c3cn[nH]c3)s1)n2CCc1ccccc1)C(C)(C)C`, the Potency is 3.72 µM (active).

With `OCC(O)C(O)C(O)CO` (stereo not given), the Potency entry was “inactive”.

Regarding `CC(=O)ON=C1C(c2c(O)[nH]c3cc(Br)ccc23)=Nc2ccccc21`, the Potency was 6.62 µM (active).

As to `C[C@H](NC(=O)Cc1cc(F)cc(F)c1)C(=O)N[C@H](C(=O)OC(C)(C)C)c1ccccc1`, the Potency entry is “inactive”.

Regarding `O=C(CCCCCCC(=O)Nc1cccnc1)NO`, the Potency is 16.6 µM (active).

For `c1ccc(CNc2nc(NCc3ccccc3)c3ccccc3n2)cc1`, the Potency is 16.6 µM (active).

Consider `Nc1nc(=O)n([C@H]2C[C@H](O)[C@@H](CO)O2)cc1F`, for which the Potency result was “inactive”.

With `Cc1ccc([N+](=O)[O-])cc1S(=O)(=O)N(C)N=Cc1cnc2ccc(Br)cn12`, the Potency is 0.0743 µM (active).

Take `O=c1[nH]c(=O)n([C@H]2C[C@@H](O)[C@@H](CO)O2)cc1C=CBr`: the Potency result is “inactive”.

`O=C1NC(=O)C(=Cc2ccc3nccc(-c4ccncc4)c3c2)S1`: the Potency is 0.372 µM (active).

For the molecule `CCC(C)CCCCC(=O)N[C@@H](CCN)C(=O)NC(C(=O)N[C@H](CCN)C(=O)N[C@@H]1CCNC(=O)C([C@@H](C)O)NC(=O)[C@@H](CCN)NC(=O)[C@@H](CCN)NC(=O)[C@@H](CC(C)C)NC(=O)[C@H](Cc2ccccc2)NC(=O)[C@H](CCN)NC1=O)[C@@H](C)O` (stereo partly drawn) ({Octanoyl(6-Me)}-[Dab][ξThr(3R)][dDab][dDab][Dab]F[dL][dDab][dDab][ξThr(3R)]; lactam 4-C), the Potency result was “inactive”.

As for `CC(C)[C@H](CO)Nc1nc(Nc2cccc(Cl)c2)c2ncn(C(C)C)c2n1`, the Potency was 18.7 µM (active).

For `NC[C@H]1O[C@H](O[C@H]2[C@@H](O)[C@@H](O[C@H]3O[C@H](CO)[C@@H](O)[C@H](N)[C@@H]3O)[C@H](N)C[C@@H]2N)[C@H](N)C[C@H]1O`, the Potency result was “inactive”.

On to `CN[C@@H]1C[C@H]2O[C@@](C)([C@H]1OC)n1c3ccccc3c3c4c(c5c6ccccc6n2c5c31)C(=O)N[C@H]4O`, for which the Potency was 1.05 µM (active).

For `C[C@H]1COc2c(N3CCN(C)CC3)c(F)cc3c(=O)c(C(=O)O)cn1c23`, the Potency result is “inactive”.

Turning to `Cc1ccc2nc(NCCN)c3ncc(C)n3c2c1`, the Potency is 13.2 µM (active).

Regarding `CN(CC(=O)N(Cc1ccc(C2CCCCC2)cc1)c1ccc(C(=O)O)c(O)c1)S(=O)(=O)c1c(F)c(F)c(F)c(F)c1F`, the Potency was 37.2 µM (active).

For the molecule `C[C@]12CC[C@@H]3c4ccc(O)cc4CC[C@H]3[C@H]1CC[C@H]2O`, the Potency was 10.5 µM (active).

With `CCCc1nc(C(C)(C)O)c(C(=O)O)n1Cc1ccc(-c2ccccc2-c2nn[nH]n2)cc1`, the Potency entry was “inactive”.

As for `N#CC(=C(O)c1ccc(Cl)cc1Cl)c1nc2cc(Cl)ccc2c(=O)[nH]1`, the Potency entry is “inactive”.

With `C#C[C@]1(O)CC[C@@H]2[C@@H]3CCC4=CC(=O)CC[C@@H]4[C@H]3CC[C@@]21CC`, the Potency result was “inactive”.

For `Cc1[nH]c(C=C2C(=O)Nc3ccccc32)c(C)c1CCC(=O)O`, the Potency was 18.7 µM (active).

Consider `NC1=N[C@H]2[C@H](CS[C@H]2CCCCC(=O)O)N1`, for which the Potency result was “inactive”.

Consider `CCCCCCCCCCCCCCCC(=O)OC[C@@H](NC(=O)C(Cl)Cl)[C@H](O)c1ccc([N+](=O)[O-])cc1`, for which the Potency result is “inactive”.

Regarding `C[C@@]12C(=O)OC(=O)[C@@]1(C)C1CCC2O1`, the Potency is 5.9 µM (active).

Consider `CC(C)(C)[N+]([O-])=Cc1ccc(S(=O)(=O)O)cc1S(=O)(=O)O`, for which the Potency result is “inactive”.

Consider `NS(=O)(=O)OC[C@@H]1C[C@@H](n2ccc3c(N[C@H]4CCc5ccccc54)ncnc32)C[C@H]1O`, for which the Potency was 0.833 µM (active).

Take `COc1cc2ncnc(Nc3cccc(Br)c3)c2cc1OC`: the Potency was 0.935 µM (active).

In the case of `CCCNC(=O)[C@H]1O[C@H]1C(=O)N[C@H](C(=O)N1CCC[C@@H]1C(=O)OC)C(C)CC` (stereo not given in full), the Potency is 10.5 µM (active).

Regarding `OCCNC1CCCc2c1[nH]c1ccc(-c3ccccc3)cc21` (stereo not given), the Potency is 33.2 µM (active).

In the case of `CC(=O)O[C@H]1C[C@@H]2CC[C@H]3[C@H]4C[C@H]([N+]5(C)CCCCC5)[C@@H](OC(C)=O)[C@@]4(C)CC[C@@H]3[C@@]2(C)C[C@H]1[N+]1(C)CCCCC1`, the Potency result is “inactive”.

With `CC(=O)N1CCN(c2ccc(OCc3nn(C)c(C)c3-c3cccc4c(CCCOc5cccc6ccccc56)c(C(=O)O)n(Cc5cccnc5)c34)cc2)CC1`, the Potency was 1.66 µM (active).

Regarding `CC(C=CC=C(C)C=CC1=C(C)CCCC1(C)C)=CC=CC=C(C)C=CC=C(C)C=CC1=C(C)CCCC1(C)C`, the Potency was 29.6 µM (active).

Turning to `CC(=O)O[C@H]1C[C@@H]2CC[C@H]3[C@H]4C[C@H]([N+]5(C)CCCCC5)[C@@H](OC(C)=O)[C@@]4(C)CC[C@@H]3[C@@]2(C)C[C@H]1N1CCCCC1`, the Potency entry was “inactive”.

In the case of `OCCN1C[C@H](O)[C@@H](O)[C@H](O)[C@@H]1CO`, the Potency entry was “inactive”.
